“And” between values parts separate entries of the source, which are not always exact repeats. Equal values may be shown once. More than one record can exist for a structure, and the calls need not agree. The source made the active and inactive calls. How the source made its calls: active means hit-call score of the fitted dose curve at least 0.9, where 1 is the maximum; inactive means score below 0.9.

This assay in a line: APR_HepG2_CellCycleArrest_72hr: Apredica 72-hour HepG2 Assay for Cell Cycle Arrest (AID 2282914). The note with it: high-content imaging, actives raise or lower the signal. How it is done:
APR_HepG2_72hr is a cell-based, multiplexed-readout assay that uses HepG2, a human liver cell line, with measurements taken at 72 hours after chemical dosing in a 384-well plate.APR_HepG2_CellCycleArrest_72hr is one of 10 assay component(s) measured or calculated from the APR_HepG2_72hr assay. It is designed to make measurements of cell phenotype, a form of morphology reporter, as detected with fluorescence intensity signals by HCS Fluorescent Imaging technology.Data from the assay component APR_HepG2_CellCycleArrest_72hr was analyzed into 1 assay endpoint. This assay endpoint, APR_HepG2_CellCycleArrest_72hr, was analyzed with bidirectional fitting relative to DMSO as the negative control and baseline of activity. Using a type of morphology reporter, measures of all nuclear dna for gain or loss-of-signal activity can be used to understand the signaling at the pathway-level as they relate to the gene . Furthermore, this assay endpoint can be referred to as a primary readout, because this assay has produced multiple assay endpoints where this one serves a signaling function. To generalize the intended target to other relatable targets, this assay endpoint is annotated to the cell cycle intended target family, where the subfamily is arrest.
Cells were treated with dimethyl sulfoxide (DMSO) as a solvent control at a final concentration of 0.5% v/v or with compounds in DMSO with a resulting final DMSO concentration of 0.5% v/v. Compound treatment was done at concentrations of 0.39, 0.78, 1.56, 3.12, 6.24, 12.5, 25, 50, 100, and 200 uM in duplicate on each plate. Cells were treated with compounds for 1, 24, or 72 hr. Carbonyl […] m-chloro-phenylhydrazone (CCCP) and taxol were used as positive controls for mitochondrial function and cytoskeletal stability, respectively; DMSO served as the negative control for this experiment. Cells were fixed by the direct addition of 50 uL formaldehyde in Hank's Balanced Salt Solution (HBSS) to a final concentration of 3.7%. After incubation in the fixation medium for 30 min at room temperature (293-298 K), cells were rinsed twice with HBSS and treated with cell permeabilization buffer (16 uL of 0.5% Triton X-100) for 10 min at room temperature (293-298 K) before labeling. For mitochondrial membrane potential and mitochondrial measurements, pre-fixed cells were incubated with 50 uL of MitoTracker Red CMXRos (Invitrogen) at a concentration of 250 nM for 30 min before fixation. In the remaining cases, post-fixed cells were labeled by incubation with a multiplexed mixture of primary antibodies in HBSS for 60 min at room temperature (293-298 K) to detect immunoreactivity of c-Jun (1:500), phospho-histone H3 (1:100), phospho-histone H2A.x (1:200), p53 (1:400), alpha-tubulin (1:200) and Hoechst 33342 (2 ug/mL). Cells were labeled for multiplexed imaging on two separate plates: a) Hoechst 33342, MitoTracker Red, phospho-histone H3, and alpha-tubulin, and b) Hoechst 33342, phospho-histone H2A.x, and c-Jun. A final rinse with HBSS (50 uL) was performed before analysis. The primary and secondary antibodies for the proteins were phospho-histone H3 (rabbit anti-phospho-histone H3 and FITC-donkey anti-rabbit IgG), phospho-histone H2A.x (mouse anti-phospho-histone H2A.x and FITC-donkey anti-mouse IgG), c-Jun (rabbit anti-phospho-c-Jun and Cy3-donkey anti-rabbit IgG), p53 (sheep anti-p53 and Cy5-donkey anti-sheep IgG), alpha-tubulin (mouse anti-alpha-tubulin and Cy5-donkey anti-mouse IgG). These antibodies are available as the CellCiphr HepG2 assay kit (Millipore).Digital images of each well were captured using a Cellomics ArrayScan VTI (Thermo Scientific Cellomics) (0.8 NA objective, 0.63x optical coupler, and XF-93 filter set) at 20x magnification. The images were acquired using the autofocus feature of the ArrayScan instrument, which entails the following steps. First, the camera focuses on channel 1 (Hoechst 33342), where nuclei are identified. Second, a Z offset of 1 um is used for capturing mitochondria (MitoTracker Red). […]
Take `CCCN(CCC)c1c([N+](=O)[O-])cc(S(N)(=O)=O)cc1[N+](=O)[O-]`: the molecule was classed as inactive; the AC50 (commonly the concentration giving half of the maximal activity seen) is 27.2 µM (active) and 57.9 µM (active) and 34 µM (active).

`CCCCC(CC)COC(=O)c1ccccc1C(=O)OCC(CC)CCCC` (stereo not given): the molecule was called inactive. Take `COP(N)(=O)SC` (stereo not given): the molecule was classed as inactive. `CO/C=C(/C(=O)OC)c1ccccc1Oc1cc(Oc2ccccc2C#N)ncn1`: the AC50 was 21 µM (active) and 3.09 µM (active) and 5.96 µM (active); the call was inactive.

Consider `COC(=O)N(OC)c1ccccc1COc1ccn(-c2ccc(Cl)cc2)n1`, for which the molecule was classed as inactive.

As to `O=C(O)c1nc(Cl)ccc1Cl`, the result was inactive. Take `O=C(O)COc1nc(Cl)c(Cl)cc1Cl`: the molecule was classed as inactive. The same measure, in the same setting: with `COc1nc(C)nc(NC(=O)NS(=O)(=O)c2ccccc2Cl)n1` the entry was “inactive”. Take `CC(C)(C)c1ccc(CSc2cnn(C(C)(C)C)c(=O)c2Cl)cc1`: the AC50 is 16.1 µM (active). `Oc1ccccc1-c1ccccc1`: the molecule was classed as inactive.

As to `O=C(Nc1ccccc1)Nc1ccnc(Cl)c1`, the AC50 is 37.2 µM (active). With `Cc1cc(Cl)ccc1OCC(=O)O`, the result was inactive. As for `CC1COC(Cn2cncn2)(c2ccc(Oc3ccc(Cl)cc3)cc2Cl)O1` (stereo not given), the AC50 was 64.3 µM (active). Regarding `N#Cc1cc(Br)c(O)c(Br)c1`, the AC50 was 100 µM (active). Turning to `Cc1ccc(-c2c(Cl)nc(C#N)n2S(=O)(=O)N(C)C)cc1`, the molecule was called inactive. Consider `C=CC1(C)OC(=O)N(c2cc(Cl)cc(Cl)c2)C1=O` (stereo not given), for which the molecule was classed as inactive. Regarding `COc1ccc(C(c2ccc(OC)cc2)C(Cl)(Cl)Cl)cc1`, the outcome was inactive. With `CCON=C(CC)C1=C(O)CC(c2c(C)cc(C)cc2C)CC1=O` (stereo not given), the molecule was classed as inactive.

As for `CCNc1nc(Cl)nc(NCC)n1`, the call was inactive. On the same count and under the same terms, with `CCNc1nc(Cl)nc(NC(C)C)n1` the entry was “inactive”; with `CC(C)C1(C)N=C(c2nc3ccccc3cc2C(=O)O)NC1=O` (stereo not given), “inactive”. With `CCOP(=S)(OCC)SCn1c(=O)oc2cc(Cl)ccc21`, the AC50 was 85 µM (active).

On to `OC(c1ccc(Cl)cc1)(c1cncnc1)c1ccccc1Cl` (stereo not given), for which the call was inactive.

In the case of `CNC(=O)ON=CC(C)(C)SC`, the call was inactive. The same measure, in the same setting: as for `CON(C)C(=O)Nc1ccc(Cl)c(Cl)c1`, the entry is “inactive”. With `C=CCC1=C(C)C(OC(=O)C2C(C=C(C)C)C2(C)C)CC1=O` (stereo not given), the result was inactive and the AC50 is 34.4 µM (active). Take `CCOC(=O)C(Cl)Cc1cc(-n2nc(C)n(C(F)F)c2=O)c(F)cc1Cl` (stereo not given): the molecule was called inactive.

Consider `CCOc1cc(Oc2ccc(C(F)(F)F)cc2Cl)ccc1[N+](=O)[O-]`, for which the molecule was called inactive. Same read-out and setting: with `COc1cnc(OC)n2nc(NS(=O)(=O)c3c(OCC(F)F)cccc3C(F)(F)F)nc12` the entry was “inactive”; with `COc1nc(C)nc(NC(=O)NS(=O)(=O)c2ccccc2CCC(F)(F)F)n1`, “inactive”. With `CNC(=S)S`, the molecule was classed as inactive. For `CN(C)C(=S)SSC(=S)N(C)C`, the AC50 was 0.039 µM (active). In the case of `CCc1nn(C)c(C(=O)NCc2ccc(C(C)(C)C)cc2)c1Cl`, the outcome was inactive. Take `CCCCNC(=O)n1c(NC(=O)OC)nc2ccccc21`: the AC50 is 17 µM (active).

Turning to `CC1=C(C(=O)Nc2ccccc2)SCCO1`, the call was inactive. For `CCCCNC(=O)OCC#CI`, the result was inactive. For `COc1nc(NC(C)C)nc(NC(C)C)n1`, the result was inactive.

Values taken from PubChem BioAssay (EPA / NIEHS).
